Source: PubChem BioAssay (NCATS)
Results filed as inconclusive are left out. Calls of active or inactive are those of the source. The call rests on the fitted dose curve; in most records, active means well fitted curve in either direction with a large enough effect (not every such curve was filed as active); inconclusive means small, poorly fitted or top-dose-only effect, or another doubt; inactive means flat fitted curve, though single readings scatter.

The molecules below were run against Mitogen-activated protein kinase 10 (Mus musculus) (UniProt Q61831) (assay: JNK3 AlphaScreen Assay (AID 530;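 further: kinase came from lysate of stimulated human HepG2 cells; signal reports phosphorylation of biotinylated GST-cJun 1-79 at Ser73 with 10 µM ATP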)). Conditions: JNK3 lysate, c-Jun phosphorylation; series mostly up to 57.1 µM; activity change, negative = inhibition: at the top concentration.
Method in brief: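 qHTS titrations with 15 min compound pre-incubation before adding ATP (10 uM final). Read-out: AlphaScreen of Ser73-phosphorylated biotin-GST-cJun using HepG2 lysate JNK3 activated by IL-1β and TNFα.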
On the % scale 0 is the no-effect control and ±100 the full control effect.

Activity change, negative = inhibition, inactive:
C[C@]1(C(=O)NCCN2CCOCC2)C=C[C@@H](Cc2ccccc2)N1C(=O)c1ccccc1 -15.8%
COC(=O)c1ccc(C(/C=C/[C@@H](C)C(=O)NCCc2c[nH]c3ccccc23)NC(=O)OCc2ccccc2)cc1 (some centres not stated) -15%
CN(C)c1ccc(CNC(=O)C2(C)C=CCN2C(=O)c2ccccc2)cc1 (configuration not stated) -17.1%
COC(=O)[C@@H]1C[C@H]1[C@@H](NC(=O)c1ccc(Br)cc1)c1ccccc1 2.16%
CC(C)(C)[Si](OCC[C@@H]1C[C@@]1(C)[C@@H](NP(=O)(c1ccccc1)c1ccccc1)c1ccccc1)(c1ccccc1)c1ccccc1 2.72%
CN(C)C(=O)[C@]1(C)C[C@H]1[C@H](NC(=O)CNC(=O)[C@@H]1CCCN1C(=O)[C@]1(C)C[C@H]1[C@H](NC(=O)OCc1ccccc1)c1ccccc1)c1ccccc1 -0.169%
CNC(=O)[C@H](C)/C=C/C(NC(=O)OCc1ccccc1)c1ccc(C(=O)OC)cc1 (some centres not stated) -1.57%
CC(=O)N1C2(C=CC1(C)C(=O)NCc1cc(F)cc(C(F)(F)F)c1)CCCCC2 (configuration not stated) 10.1%
COC(=O)N1CC=CC1(C)C(=O)NCc1cc(F)cc(C(F)(F)F)c1 (configuration not stated) 5.45%
CC(=O)N1CC=CC1(CC(C)C)C(=O)NCCc1c[nH]c2ccccc12 (configuration not stated) -10.7%
Cc1cc(CNC(=O)C(C)Cc2ccccc2)nn1C (configuration not stated) -0.198%
CCCCNC(=O)C(c1ccc(OCC(=O)OC)c(C(=O)OC)c1)N(Cc1ccccc1)C(=O)CCCCCN1C(=O)NC(c2ccc(-c3ccccc3)cc2)C(C(=O)OCc2ccccc2)=C1C (configuration not stated) -9.83%
CCCCCCN(C(=O)CCCCCN1C(=O)NC(c2ccc(C(F)(F)F)cc2)C(C(=O)OCc2ccccc2)=C1C)C(C(=O)NCCCC)c1ccc(OCC(=O)OC)c(C(=O)OC)c1 (configuration not stated) 7.02%
COC(=O)c1ccc(C(NC(=O)OCc2ccccc2)/C(=C/[C@@H](C)C(=O)N[C@@H](CO)Cc2ccccc2)c2cccnc2)cc1 (some centres not stated) -5.42%
CCCCCCN(C(=O)CCCCCN1C(=O)NC(c2ccc([N+](=O)[O-])cc2)C(C(=O)OCc2ccccc2)=C1C)C(C(=O)NCCCC)c1ccc(OCC(=O)OC)c(C(=O)OC)c1 (configuration not stated) -8.29%
CCC[C@@H]1C[C@@]1(CCC)[C@@H](NC(=O)c1ccccc1)c1ccc(C(=O)OC)cc1 20.2%
CC(Cc1ccccc1)C(=O)NCCO (configuration not stated) 1.71%
COC(=O)c1ccc(C(NC(=O)OCc2ccccc2)/C(=C/[C@@H](C)C(=O)NCc2ccc(OC)c(O)c2)c2cccnc2)cc1 (some centres not stated) -4.39%
CC(C)NC(=O)[C@@H]1C[C@H]1[C@@H](NC(=O)OCc1ccccc1)c1ccccc1 -1.31%
COC(=O)c1ccc(C(NC(=O)OCc2ccccc2)/C(I)=C/[C@@H](C)C(=O)NCC2CC2)cc1 (some centres not stated) 8.13%
CCCCCCN(C(=O)CCCCCN1C(=O)NC(c2ccc(C3CCCCC3)cc2)C(C(=O)OCc2ccccc2)=C1C)C(C(=O)NCCCC)c1ccc(OCC(=O)OC)c(C(=O)OC)c1 (configuration not stated) -8.73%
C[C@@H]1C=C[C@](Cc2ccccc2)(C(=O)NCCN2CCOCC2)N1C(=O)c1ccccc1 1.73%
COC(=O)c1ccc(C(NC(=O)OCc2ccccc2)/C(=C/[C@@H](C)C(=O)NCc2cc(F)cc(F)c2)c2cccnc2)cc1 (some centres not stated) 2.7%
C[C@]1(C(=O)NCCCNc2ncc(C(F)(F)F)cc2Cl)C=C[C@@H](Cc2ccccc2)N1C(=O)c1ccccc1 -5.53%
CC(=O)N1C2(C=CC1(C)C(=O)NCc1ccccn1)CCCCC2 (configuration not stated) -2.89%
CCCCCCN(C(=O)CCCCCN1C(=O)NC(c2ccc(-c3ccccc3)cc2)C(C(=O)OCc2ccccc2)=C1C)C(C(=O)NCCCC)c1ccc(O)c(C(=O)OC)c1 (configuration not stated) -1.94%
CCCCNC(=O)C(c1ccc(OCC(=O)OC)c(C(=O)OC)c1)N(CCc1ccccn1)C(=O)CCCCCN1C(=O)NC(c2ccc(-c3ccccc3)cc2)C(C(=O)OCc2ccccc2)=C1C (configuration not stated) -9.77%
COC(=O)c1ccc(C(/C=C/[C@@H](C)C(=O)NCCN2CCCC2)NC(=O)OCc2ccccc2)cc1 (some centres not stated) -4.4%
COC(=O)c1ccc(C(NC(=O)OCc2ccccc2)/C(=C/[C@@H](C)C(=O)NCc2ccc(C)o2)c2cccnc2)cc1 (some centres not stated) 2.45%
CC(C)CC1(C(=O)NCCN2CCOCC2)C=CCN1C(=O)c1ccccc1 (configuration not stated) 5.35%
C=C(N(C)C)[C@]1(C)C[C@H]1[C@H](NC(=O)CNC(=O)OCc1ccccc1)c1ccccc1 2.25%

outcome, inactive:
COC(=O)c1ccc(C(NC(=O)OCc2ccccc2)/C(C)=C/[C@@H](C)C(=O)NCCN2CCOCC2)cc1 (some centres not stated)
